# In article PMC7862700, “An all-to-all approach to the identification of sequence-specific readers for epigenetic DNA modifications on cytosine”:
# Legend:
# Assay in all cases: DAPPL (digital affinity profiling via proximity ligation, sequencing); 10 mM Tris-HCl pH 7.5, 50 mM NaCl, 1 mM DTT, 4% glycerol, room temperature, 30 min; GST-TFs on glutathione beads, 16-mer random dsDNA library, 0.1% formaldehyde crosslink after washing; high values mean tight binding
# [1] = target: T1, FLI1 (Homo sapiens, UniProt Q01543 1-452); conditions: protein: recombinant; tags: N-terminal GST; dsDNA, one strand shown
# T1 sequence: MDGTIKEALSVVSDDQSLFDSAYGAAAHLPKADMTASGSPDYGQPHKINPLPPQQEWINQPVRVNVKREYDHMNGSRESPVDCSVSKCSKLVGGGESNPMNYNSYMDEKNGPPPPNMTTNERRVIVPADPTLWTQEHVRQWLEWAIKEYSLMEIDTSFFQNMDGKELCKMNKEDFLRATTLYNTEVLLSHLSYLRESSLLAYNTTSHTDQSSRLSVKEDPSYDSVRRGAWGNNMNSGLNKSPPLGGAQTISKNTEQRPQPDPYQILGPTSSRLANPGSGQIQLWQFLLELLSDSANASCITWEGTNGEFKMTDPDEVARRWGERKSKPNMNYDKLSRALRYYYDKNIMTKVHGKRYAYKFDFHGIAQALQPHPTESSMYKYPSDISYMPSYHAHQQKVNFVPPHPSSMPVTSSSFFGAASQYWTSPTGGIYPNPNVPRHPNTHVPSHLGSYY
# Procedure, shortened: (§1)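 GST fusions of human transcription factors were expressed in yeast and captured with glutathione beads. Once given DNA barcodes and pooled alongside a tag-only sample, they were incubated for 30 min at room temperature with 200 nmole of a random double-stranded 16-mer DNA library in Tris/NaCl/DTT/glycerol buffer, then washed, crosslinked (0.1% formaldehyde), proximity-ligated, PCR-amplified and sequenced on an Illumina NextSeq500. The binding signal of each hexamer is its read frequency for a factor divided by its frequency for the tag-only sample.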
# [2] = target: T2, ELK1 (Homo sapiens, UniProt P19419 1-428); conditions: protein: recombinant; tags: N-terminal GST; dsDNA, one strand shown
# T2 sequence: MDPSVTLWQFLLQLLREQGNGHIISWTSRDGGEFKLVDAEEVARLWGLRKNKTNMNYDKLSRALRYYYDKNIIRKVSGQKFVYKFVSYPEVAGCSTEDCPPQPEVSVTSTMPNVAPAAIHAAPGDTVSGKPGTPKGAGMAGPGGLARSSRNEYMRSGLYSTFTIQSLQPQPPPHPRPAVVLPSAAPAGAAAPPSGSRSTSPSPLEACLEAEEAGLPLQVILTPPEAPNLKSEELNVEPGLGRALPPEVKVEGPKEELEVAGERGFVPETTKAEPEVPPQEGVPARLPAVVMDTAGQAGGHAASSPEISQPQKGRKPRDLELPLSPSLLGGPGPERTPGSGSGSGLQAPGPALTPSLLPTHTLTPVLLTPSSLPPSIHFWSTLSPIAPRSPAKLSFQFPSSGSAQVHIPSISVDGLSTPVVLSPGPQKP
# Procedure, shortened: as §1
# [3] = target: T3, GABPA (Homo sapiens, UniProt Q06546 1-454); conditions: protein: recombinant; tags: N-terminal GST; dsDNA, one strand shown
# T3 sequence: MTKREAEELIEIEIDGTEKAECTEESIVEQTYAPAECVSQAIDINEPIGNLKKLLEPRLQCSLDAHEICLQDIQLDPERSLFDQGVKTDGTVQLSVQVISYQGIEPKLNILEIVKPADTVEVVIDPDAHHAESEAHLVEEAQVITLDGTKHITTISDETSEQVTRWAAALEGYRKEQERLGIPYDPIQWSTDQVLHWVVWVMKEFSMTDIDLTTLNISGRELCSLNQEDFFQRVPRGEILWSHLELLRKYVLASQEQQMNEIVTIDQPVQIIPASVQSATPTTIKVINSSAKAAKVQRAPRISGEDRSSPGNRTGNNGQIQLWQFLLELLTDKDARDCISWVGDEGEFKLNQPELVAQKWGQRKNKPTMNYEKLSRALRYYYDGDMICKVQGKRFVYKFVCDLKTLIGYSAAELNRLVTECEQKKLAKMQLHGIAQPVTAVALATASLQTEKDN
# Procedure, shortened: as §1
# [4] = target: T4, ERG (Homo sapiens, UniProt P11308 1-479); conditions: protein: recombinant; tags: N-terminal GST; dsDNA, one strand shown
# T4 sequence: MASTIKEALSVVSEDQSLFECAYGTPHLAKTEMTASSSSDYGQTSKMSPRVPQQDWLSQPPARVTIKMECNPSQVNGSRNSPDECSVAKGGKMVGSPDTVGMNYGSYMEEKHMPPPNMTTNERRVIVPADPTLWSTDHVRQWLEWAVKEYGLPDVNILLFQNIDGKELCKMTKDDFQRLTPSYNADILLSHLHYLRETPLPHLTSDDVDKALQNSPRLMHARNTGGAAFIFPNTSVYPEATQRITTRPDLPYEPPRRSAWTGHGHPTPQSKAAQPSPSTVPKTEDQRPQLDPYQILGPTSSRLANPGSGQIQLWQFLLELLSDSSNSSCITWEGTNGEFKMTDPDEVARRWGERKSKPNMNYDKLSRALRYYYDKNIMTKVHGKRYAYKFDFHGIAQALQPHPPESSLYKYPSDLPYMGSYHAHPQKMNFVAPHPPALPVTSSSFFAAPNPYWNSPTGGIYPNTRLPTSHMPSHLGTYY
# Procedure, shortened: as §1
# [5] = target: ELF1 (Homo sapiens, UniProt P32519 1-619); conditions: protein: recombinant; tags: N-terminal GST; dsDNA, one strand shown
# Procedure, shortened: as §1
# [6] = target: T5, EHF (Homo sapiens, UniProt Q9NZC4 1-300); conditions: protein: recombinant; tags: N-terminal GST; dsDNA, one strand shown
# T5 sequence: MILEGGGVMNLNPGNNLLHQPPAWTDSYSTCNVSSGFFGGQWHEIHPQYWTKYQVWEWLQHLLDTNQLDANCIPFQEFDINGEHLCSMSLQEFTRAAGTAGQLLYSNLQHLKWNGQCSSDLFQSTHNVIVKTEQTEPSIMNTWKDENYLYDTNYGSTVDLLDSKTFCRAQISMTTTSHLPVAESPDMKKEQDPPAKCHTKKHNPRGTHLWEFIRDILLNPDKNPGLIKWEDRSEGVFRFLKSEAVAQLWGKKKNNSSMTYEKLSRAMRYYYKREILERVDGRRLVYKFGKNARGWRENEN
# Procedure, shortened: as §1
# [7] = target: SPI1 (Homo sapiens, UniProt P17947 1-270); conditions: protein: recombinant; tags: N-terminal GST; dsDNA, one strand shown
# Procedure, shortened: as §1
# [8] = target: SPIB (Homo sapiens, UniProt Q01892 1-262); conditions: protein: recombinant; tags: N-terminal GST; dsDNA, one strand shown
# Procedure, shortened: as §1
# [9] = target: T6, ELK3 (Homo sapiens, UniProt P41970 1-407); conditions: protein: recombinant; tags: N-terminal GST; dsDNA, one strand shown
# T6 sequence: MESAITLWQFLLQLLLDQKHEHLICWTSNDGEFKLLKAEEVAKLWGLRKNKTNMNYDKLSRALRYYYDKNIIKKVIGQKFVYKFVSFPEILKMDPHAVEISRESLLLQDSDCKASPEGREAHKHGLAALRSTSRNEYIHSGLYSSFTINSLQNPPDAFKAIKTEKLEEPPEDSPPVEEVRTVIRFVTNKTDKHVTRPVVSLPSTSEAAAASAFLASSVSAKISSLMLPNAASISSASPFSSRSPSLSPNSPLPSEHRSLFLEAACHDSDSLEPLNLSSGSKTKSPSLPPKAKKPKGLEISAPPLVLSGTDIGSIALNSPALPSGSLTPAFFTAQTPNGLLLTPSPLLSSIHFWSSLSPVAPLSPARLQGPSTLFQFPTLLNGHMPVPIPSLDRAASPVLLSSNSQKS
# Procedure, shortened: as §1
# [10] = target: T7, FEV (Homo sapiens, UniProt Q99581 1-238); conditions: protein: recombinant; tags: N-terminal GST; dsDNA, one strand shown
# T7 sequence: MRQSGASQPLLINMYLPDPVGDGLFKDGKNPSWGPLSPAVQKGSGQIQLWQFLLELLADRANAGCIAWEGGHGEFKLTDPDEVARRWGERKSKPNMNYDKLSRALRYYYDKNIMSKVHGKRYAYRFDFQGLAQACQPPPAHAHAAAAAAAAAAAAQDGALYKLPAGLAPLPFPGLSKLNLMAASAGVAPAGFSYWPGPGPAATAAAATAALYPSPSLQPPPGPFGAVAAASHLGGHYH
# Procedure, shortened: as §1
# [11] = target: ETV5 (Homo sapiens, UniProt P41161 1-510); conditions: protein: recombinant; tags: N-terminal GST; dsDNA, one strand shown
# Procedure, shortened: as §1
# [12] = target: HSF1 (Homo sapiens, UniProt Q00613 1-529); conditions: protein: recombinant; tags: N-terminal GST; chain copies: 3; dsDNA, one strand shown
# Procedure, shortened: as §1
# [13] = target: T8, SPIC (Homo sapiens, UniProt Q8N5J4 1-248); conditions: protein: recombinant; tags: N-terminal GST; dsDNA, one strand shown
# T8 sequence: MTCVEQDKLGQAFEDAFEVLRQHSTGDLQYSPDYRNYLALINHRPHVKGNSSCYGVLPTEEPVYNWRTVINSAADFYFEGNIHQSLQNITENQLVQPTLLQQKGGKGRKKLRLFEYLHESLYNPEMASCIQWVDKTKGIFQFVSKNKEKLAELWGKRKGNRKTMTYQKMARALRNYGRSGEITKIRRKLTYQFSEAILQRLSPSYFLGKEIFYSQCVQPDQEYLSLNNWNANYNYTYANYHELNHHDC
# Procedure, shortened: as §1
# [14] = target: ELF4 (Homo sapiens, UniProt Q99607 1-663); conditions: protein: recombinant; tags: N-terminal GST; dsDNA, one strand shown
# Procedure, shortened: as §1
# [15] = target: T9, ELK4 (Homo sapiens, UniProt P28324-2 1-405); conditions: protein: recombinant; tags: N-terminal GST; dsDNA, one strand shown
# T9 sequence: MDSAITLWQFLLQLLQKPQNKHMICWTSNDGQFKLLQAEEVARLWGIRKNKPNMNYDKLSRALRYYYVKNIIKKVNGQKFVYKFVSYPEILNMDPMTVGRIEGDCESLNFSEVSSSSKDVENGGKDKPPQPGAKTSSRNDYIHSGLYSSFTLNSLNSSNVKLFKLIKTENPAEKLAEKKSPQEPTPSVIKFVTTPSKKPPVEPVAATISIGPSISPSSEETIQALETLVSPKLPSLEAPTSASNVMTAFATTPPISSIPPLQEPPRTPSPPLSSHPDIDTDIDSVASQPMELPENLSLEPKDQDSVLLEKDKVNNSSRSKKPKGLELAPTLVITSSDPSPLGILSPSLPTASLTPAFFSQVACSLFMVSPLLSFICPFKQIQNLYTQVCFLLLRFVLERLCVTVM
# Procedure, shortened: as §1
# [16] = target: T10, ETV2 (Homo sapiens, UniProt O00321 1-342); conditions: protein: recombinant; tags: N-terminal GST; dsDNA, one strand shown
# T10 sequence: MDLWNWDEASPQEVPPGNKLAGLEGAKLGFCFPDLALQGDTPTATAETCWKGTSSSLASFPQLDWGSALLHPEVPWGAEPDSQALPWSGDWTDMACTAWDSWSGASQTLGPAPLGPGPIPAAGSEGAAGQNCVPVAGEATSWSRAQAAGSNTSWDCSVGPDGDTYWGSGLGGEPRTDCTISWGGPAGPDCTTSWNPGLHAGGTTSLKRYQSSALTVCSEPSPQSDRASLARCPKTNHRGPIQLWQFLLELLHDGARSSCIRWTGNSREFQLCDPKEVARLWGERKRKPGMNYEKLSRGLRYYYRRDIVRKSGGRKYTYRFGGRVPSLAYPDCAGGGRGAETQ
# Procedure, shortened: as §1
# [17] = target: T11, ELF3 (Homo sapiens, UniProt P78545 1-371); conditions: protein: recombinant; tags: N-terminal GST; dsDNA, one strand shown
# T11 sequence: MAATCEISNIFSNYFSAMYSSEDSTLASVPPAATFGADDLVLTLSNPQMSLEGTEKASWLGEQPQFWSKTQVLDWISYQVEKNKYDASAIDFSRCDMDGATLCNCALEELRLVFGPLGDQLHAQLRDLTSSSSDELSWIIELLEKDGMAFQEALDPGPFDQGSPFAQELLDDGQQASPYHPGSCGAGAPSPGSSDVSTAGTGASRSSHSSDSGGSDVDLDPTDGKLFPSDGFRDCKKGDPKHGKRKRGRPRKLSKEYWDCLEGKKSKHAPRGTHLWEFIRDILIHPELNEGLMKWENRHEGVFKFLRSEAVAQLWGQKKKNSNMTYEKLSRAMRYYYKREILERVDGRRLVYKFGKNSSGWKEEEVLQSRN
# Procedure, shortened: as §1
# [18] = target: CRX (Homo sapiens, UniProt O43186 1-299); conditions: protein: recombinant; tags: N-terminal GST; dsDNA, one strand shown
# Procedure, shortened: as §1
# [19] = target: ETV1 (Homo sapiens, UniProt P50549 1-477); conditions: protein: recombinant; tags: N-terminal GST; dsDNA, one strand shown
# Procedure, shortened: as §1
# ELF1, sequence (P32519 whole entry): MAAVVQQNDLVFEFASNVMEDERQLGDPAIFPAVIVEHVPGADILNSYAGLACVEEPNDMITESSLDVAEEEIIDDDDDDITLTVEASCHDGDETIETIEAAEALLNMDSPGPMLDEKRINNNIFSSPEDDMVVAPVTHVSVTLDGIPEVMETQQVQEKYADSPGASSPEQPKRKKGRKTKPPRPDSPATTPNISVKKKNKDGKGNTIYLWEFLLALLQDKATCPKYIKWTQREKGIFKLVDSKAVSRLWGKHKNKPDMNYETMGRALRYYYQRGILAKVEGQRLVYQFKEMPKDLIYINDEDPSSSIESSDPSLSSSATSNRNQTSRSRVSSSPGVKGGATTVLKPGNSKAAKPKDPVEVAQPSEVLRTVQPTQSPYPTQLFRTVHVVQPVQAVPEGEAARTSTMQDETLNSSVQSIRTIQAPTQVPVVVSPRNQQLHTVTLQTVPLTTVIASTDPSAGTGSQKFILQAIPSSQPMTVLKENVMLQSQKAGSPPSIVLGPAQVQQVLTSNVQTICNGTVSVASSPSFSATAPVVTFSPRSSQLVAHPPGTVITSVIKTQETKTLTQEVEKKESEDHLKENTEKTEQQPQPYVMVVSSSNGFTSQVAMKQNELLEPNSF
# ETV5, sequence (P41161 whole entry): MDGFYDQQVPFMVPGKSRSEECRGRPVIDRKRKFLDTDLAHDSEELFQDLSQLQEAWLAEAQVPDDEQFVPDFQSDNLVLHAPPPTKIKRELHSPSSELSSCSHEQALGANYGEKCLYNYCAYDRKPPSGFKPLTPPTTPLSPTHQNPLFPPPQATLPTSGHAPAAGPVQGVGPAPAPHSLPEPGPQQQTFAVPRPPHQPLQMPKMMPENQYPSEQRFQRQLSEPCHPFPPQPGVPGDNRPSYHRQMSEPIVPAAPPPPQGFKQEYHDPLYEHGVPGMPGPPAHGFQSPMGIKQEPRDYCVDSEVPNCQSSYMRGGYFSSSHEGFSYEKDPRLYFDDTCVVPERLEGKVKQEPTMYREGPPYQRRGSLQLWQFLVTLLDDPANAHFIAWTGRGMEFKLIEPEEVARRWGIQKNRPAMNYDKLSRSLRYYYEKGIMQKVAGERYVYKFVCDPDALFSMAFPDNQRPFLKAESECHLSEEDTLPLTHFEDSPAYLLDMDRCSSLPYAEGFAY
# HSF1, sequence (Q00613 whole entry): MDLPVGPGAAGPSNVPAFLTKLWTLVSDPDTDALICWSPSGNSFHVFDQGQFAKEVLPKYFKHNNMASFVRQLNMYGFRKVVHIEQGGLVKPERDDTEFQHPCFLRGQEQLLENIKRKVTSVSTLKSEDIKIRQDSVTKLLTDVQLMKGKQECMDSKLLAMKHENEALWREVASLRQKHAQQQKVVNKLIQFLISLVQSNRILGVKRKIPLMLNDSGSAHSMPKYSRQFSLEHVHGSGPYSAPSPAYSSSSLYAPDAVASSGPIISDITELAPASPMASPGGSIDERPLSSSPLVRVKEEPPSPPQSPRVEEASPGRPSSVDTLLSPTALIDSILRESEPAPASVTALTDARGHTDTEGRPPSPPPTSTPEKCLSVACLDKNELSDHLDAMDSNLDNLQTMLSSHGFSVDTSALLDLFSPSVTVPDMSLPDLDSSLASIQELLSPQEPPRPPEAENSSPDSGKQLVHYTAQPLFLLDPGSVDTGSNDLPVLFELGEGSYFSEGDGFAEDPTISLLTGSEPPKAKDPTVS
# SPIB, sequence (Q01892 whole entry): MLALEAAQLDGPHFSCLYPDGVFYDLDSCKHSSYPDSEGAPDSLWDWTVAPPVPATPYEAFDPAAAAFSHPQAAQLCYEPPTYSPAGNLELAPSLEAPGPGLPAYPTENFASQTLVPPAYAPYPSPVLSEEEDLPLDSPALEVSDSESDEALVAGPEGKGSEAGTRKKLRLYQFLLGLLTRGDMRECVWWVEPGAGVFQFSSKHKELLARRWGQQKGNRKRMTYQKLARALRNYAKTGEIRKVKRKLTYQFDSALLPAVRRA
# ELF4, sequence (Q99607 whole entry): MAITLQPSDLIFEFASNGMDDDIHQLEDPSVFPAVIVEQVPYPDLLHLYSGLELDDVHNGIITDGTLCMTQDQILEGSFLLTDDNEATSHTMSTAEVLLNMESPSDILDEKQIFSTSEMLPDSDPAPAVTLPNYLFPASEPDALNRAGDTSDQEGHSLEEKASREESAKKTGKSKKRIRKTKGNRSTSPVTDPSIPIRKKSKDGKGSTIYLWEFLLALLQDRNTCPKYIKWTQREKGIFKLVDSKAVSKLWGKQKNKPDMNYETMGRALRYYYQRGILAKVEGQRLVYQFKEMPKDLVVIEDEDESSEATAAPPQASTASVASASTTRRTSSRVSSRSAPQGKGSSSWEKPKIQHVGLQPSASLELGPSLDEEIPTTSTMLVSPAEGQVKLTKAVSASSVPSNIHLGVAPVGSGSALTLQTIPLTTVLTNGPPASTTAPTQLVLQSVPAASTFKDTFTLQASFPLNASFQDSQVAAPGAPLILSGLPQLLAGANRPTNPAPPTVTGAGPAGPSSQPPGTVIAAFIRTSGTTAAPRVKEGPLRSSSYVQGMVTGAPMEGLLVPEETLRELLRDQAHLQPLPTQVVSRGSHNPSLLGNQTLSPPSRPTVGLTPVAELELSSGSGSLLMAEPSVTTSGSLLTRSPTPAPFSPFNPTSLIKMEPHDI
# ETV1, sequence (P50549 whole entry): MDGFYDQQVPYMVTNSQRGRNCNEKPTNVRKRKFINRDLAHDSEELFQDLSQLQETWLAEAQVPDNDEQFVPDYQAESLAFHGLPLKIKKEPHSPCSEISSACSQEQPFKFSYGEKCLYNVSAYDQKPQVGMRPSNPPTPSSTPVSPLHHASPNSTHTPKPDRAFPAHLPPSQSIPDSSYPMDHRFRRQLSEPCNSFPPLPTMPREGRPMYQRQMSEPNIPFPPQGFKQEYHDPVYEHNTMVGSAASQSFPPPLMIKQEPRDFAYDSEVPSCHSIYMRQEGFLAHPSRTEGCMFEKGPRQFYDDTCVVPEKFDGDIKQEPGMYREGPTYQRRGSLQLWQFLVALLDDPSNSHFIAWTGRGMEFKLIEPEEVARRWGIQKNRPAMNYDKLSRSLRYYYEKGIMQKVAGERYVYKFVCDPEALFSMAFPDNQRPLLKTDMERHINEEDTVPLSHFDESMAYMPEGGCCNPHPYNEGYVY
# CRX, sequence (O43186 whole entry): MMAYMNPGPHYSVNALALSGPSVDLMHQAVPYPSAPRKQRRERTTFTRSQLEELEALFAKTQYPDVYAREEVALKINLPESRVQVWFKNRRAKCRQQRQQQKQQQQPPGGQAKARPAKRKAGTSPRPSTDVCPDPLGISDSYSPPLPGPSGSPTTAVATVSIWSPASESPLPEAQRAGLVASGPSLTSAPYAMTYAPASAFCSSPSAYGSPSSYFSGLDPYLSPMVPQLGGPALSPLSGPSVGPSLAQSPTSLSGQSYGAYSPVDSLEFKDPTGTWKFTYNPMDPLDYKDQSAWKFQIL
sequence,measurement,setting,value
GTAAAC,binding signal,[1],"1.16 fold enrichment (6-mer frequency, TF over GST control)"
same,binding signal,[2],"1.26 fold enrichment (6-mer frequency, TF over GST control)"
same,binding signal,[3],"1.26 fold enrichment (6-mer frequency, TF over GST control)"
same,binding signal,[4],"1.19 fold enrichment (6-mer frequency, TF over GST control)"
same,binding signal,[5],"1.17 fold enrichment (6-mer frequency, TF over GST control)"
same,binding signal,[6],"1.25 fold enrichment (6-mer frequency, TF over GST control)"
same,binding signal,[7],"1.25 fold enrichment (6-mer frequency, TF over GST control)"
same,binding signal,[8],"1.25 fold enrichment (6-mer frequency, TF over GST control)"
same,binding signal,[9],"1.25 fold enrichment (6-mer frequency, TF over GST control)"
same,binding signal,[10],"1.17 fold enrichment (6-mer frequency, TF over GST control)"
same,binding signal,[11],"1.18 fold enrichment (6-mer frequency, TF over GST control)"
same,binding signal,[12],"1.03 fold enrichment (6-mer frequency, TF over GST control)"
same,binding signal,[13],"1.23 fold enrichment (6-mer frequency, TF over GST control)"
same,binding signal,[14],"1.23 fold enrichment (6-mer frequency, TF over GST control)"
same,binding signal,[15],"1.27 fold enrichment (6-mer frequency, TF over GST control)"
same,binding signal,[16],"1.15 fold enrichment (6-mer frequency, TF over GST control)"
same,binding signal,[17],"1.38 fold enrichment (6-mer frequency, TF over GST control)"
same,binding signal,[18],"1.07 fold enrichment (6-mer frequency, TF over GST control)"
same,binding signal,[19],"1.22 fold enrichment (6-mer frequency, TF over GST control)"
